Source: PubChem (several laboratories)
697 NFkB inh: inhibitors of the PMA/ionomycin-induced NF-kB reporter in 697 B cells; inhibition, % at 4 µM; 0.33% of 330,000 active; 697 B-cell NF-kB luciferase reporter, 16 h; in the data active = inhibition above about 35%
Gli-Sufu block: antagonists of Gli-Sufu signaling; Sufu-KO-LIGHT fibroblasts, Gli luciferase reporter luminescence; inhibition, % at 5 µM; 0.74% of 340,000 active; AID 588413;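 active = inhibition above about 55%, limit read from the data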
esBAF inh: blocks esBAF chromatin remodeling in mouse ES cells; Bmi1-luciferase knock-in reporter, 24 h; 100% = twice the neutral-well signal; AID 602393; 2% of 350,000 active; reporter increase, % at 12.5 µM; in the data active = activation above about 40%; inconclusive = no clear call, values can overlap the other calls;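 also: a rise in the Bmi1 reporter signal indicates esBAF inhibition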
SMARCA2 activ: activators of SMARCA2 function; MG213 cells, MMTV-luciferase reporter, dexamethasone, overnight; activation, % at 9.1 µM; 1% of 370,000 active; in the data active = activation above about 7.8%
Jurkat NFkB inh: inhibitors of the PMA/ionomycin-induced NF-kB reporter in Jurkat cells; AID 435003; PMA/ionomycin-induced NF-kB luciferase reporter, luminescence; 0.53% of 330,000 active; inhibition, % at 4 µM; in the data active = inhibition above about 50%
Each line names hits and unclear results; the compound was inactive in the other large screens. Shown are actives, neighbours in structure and some others; about 3.3% of the full set was active somewhere.

COc1ccc(NC(=O)C#Cc2ccccc2)cc1	esBAF inh inconclusive
O=C(C[C@H]1CC[C@H]2[C@@H](COC[C@@H](O)CN2C(=O)c2ccc(F)cc2)O1)Nc1nccs1	none (no result: 697 NFkB inh, Gli-Sufu block, SMARCA2 activ, Jurkat NFkB inh)
Cc1noc(C)c1S(=O)(=O)Nc1cccc2c1O[C@H](CN(C)S(=O)(=O)c1ccc(Cl)cc1)[C@H](C)CN([C@H](C)CO)C2=O	none (no result: 697 NFkB inh, Gli-Sufu block, SMARCA2 activ, Jurkat NFkB inh)
CC(=O)c1ccc(OCc2cc(C(=O)NCC3CCCCO3)no2)cc1 (stereo not drawn)	none (no result: esBAF inh)
CCCc1cc(C(=O)Nc2nnc(C)s2)cs1	esBAF inh 50.3
CC(C)(C)NC(=O)C(=O)NNC(=O)c1ccccc1	none (no result: esBAF inh)
CCc1ccc(CN(C(=O)c2cc3ccccc3oc2=O)C2CCS(=O)(=O)C2)cc1 (stereo not drawn)	esBAF inh 86.1
O=C(Nc1ccccc1F)c1ccc2ncsc2c1	esBAF inh 57
CCNC(=O)C[C@@H]1CC[C@@H]2[C@@H](COc3ccc(NC(=O)Nc4ccccc4OC)cc3C(=O)N2C)O1	none (no result: 697 NFkB inh, Gli-Sufu block, SMARCA2 activ, Jurkat NFkB inh)
O=C(Nc1ccc2c(c1)OCO2)N[C@H]1CC[C@H](CCNC(=O)C2CCOCC2)O[C@H]1CO	none (no result: 697 NFkB inh, Gli-Sufu block, SMARCA2 activ, Jurkat NFkB inh)
COCCNC(=O)c1ccc(-c2cn[nH]c2)c2ccoc12	none (no result: 697 NFkB inh, Gli-Sufu block, Jurkat NFkB inh)
COc1ccc(CNC(=O)Nc2ccc(C)cc2)cc1	esBAF inh 54.8
Cc1ccc(C(C)C)c(OCc2ccc(C(=O)N/N=C/c3cccc(O)c3O)cc2)c1	Gli-Sufu block 93 (no result: 697 NFkB inh, esBAF inh, Jurkat NFkB inh)
CCCSc1ccc(C(=O)Nc2ccc(F)cc2F)cn1	esBAF inh 46
OC(c1ccccc1)c1nc(-c2ccccc2)cs1 (stereo not drawn)	esBAF inh 52 (no result: 697 NFkB inh, Gli-Sufu block, Jurkat NFkB inh)
O=C(OCc1ccccn1)c1ccc(COc2ccc3ccccc3c2)o1	esBAF inh 53.3
Cc1ccc(C)c(OCc2cc(C(=O)N3CC[C@@H]4CCCC[C@H]4C3)no2)c1	esBAF inh 54
COCc1cccc(-c2csc(C(O)c3cccc(OC)c3)n2)c1 (stereo not drawn)	none (no result: 697 NFkB inh, Gli-Sufu block, Jurkat NFkB inh)
O=C(CSc1nccn(-c2ccc3c(c2)OCCO3)c1=O)Nc1ccccc1	esBAF inh 49
Cc1ccc2c(c1)-c1nc3ccccc3cc1C2=NC1CCCCC1	SMARCA2 activ 9.5 (no result: 697 NFkB inh, esBAF inh, Jurkat NFkB inh)
CC(=O)NC(c1ccc(Cl)cc1Cl)c1ccc2cccnc2c1O (stereo not drawn)	Gli-Sufu block 87
C[C@@H]1CN([C@H](C)CO)C(=O)c2cccc(NS(C)(=O)=O)c2O[C@@H]1CN(C)C(=O)Nc1ccc(F)cc1	none (no result: 697 NFkB inh, Gli-Sufu block, SMARCA2 activ, Jurkat NFkB inh)
Cc1nc(-c2ccccn2)sc1C(=O)Nc1ccc(F)cc1F	esBAF inh 57.7
C[C@@H]1CN([C@@H](C)CO)C(=O)c2cc(NC(=O)Cn3cnnn3)ccc2O[C@H]1CN(C)Cc1ccncc1	none (no result: 697 NFkB inh, Gli-Sufu block, SMARCA2 activ, Jurkat NFkB inh)
O=C(NNC(=O)c1cccc2ccccc12)c1ccc2c(c1)OCO2	esBAF inh 54.0
c1ccc(Oc2cc(-n3cncn3)ncn2)cc1	none (no result: esBAF inh)
Cc1cccnc1NS(=O)(=O)c1ccccc1	SMARCA2 activ 7.9 (no result: 697 NFkB inh, Gli-Sufu block, Jurkat NFkB inh)
O=C(C[C@H]1C=C[C@H](NC(=O)C2CCOCC2)[C@H](CO)O1)NCC1CCCCC1	none (no result: 697 NFkB inh, Gli-Sufu block, SMARCA2 activ, Jurkat NFkB inh)
Cc1ccc(C(=O)COC(=O)c2ccc(Cl)c(N)c2)s1	esBAF inh 92.1
O=C(NCc1cccs1)c1ccc(N2CCCCC2)nc1	esBAF inh 81.3
Fc1ccc(-c2cc3nc4c(c(N5CCOCC5)n3n2)CCCC4)cc1	esBAF inh 53.5
CC1=C(C(=O)Nc2ccccn2)C(c2ccccc2Cl)NC(=S)N1 (stereo not drawn)	esBAF inh 66
Cc1ccc2cc(/C=N/NC(=O)[C@H]3C[C@@H]3c3ccccc3)c(Cl)nc2c1	none (no result: esBAF inh)
C[C@H]1CN([C@@H](C)CO)C(=O)c2cccc(NS(C)(=O)=O)c2O[C@@H]1CN(C)C(=O)Nc1ccccc1	none (no result: 697 NFkB inh, Gli-Sufu block, SMARCA2 activ, Jurkat NFkB inh)
O=C(Cc1cccs1)Nc1ccc(-c2nnc(-c3ccccc3)o2)cc1	none
CSc1ccccc1OCc1cc(C(=O)N(C)Cc2nonc2C)no1	esBAF inh 65.1
O=C1C(=O)N2C(=C1C(=O)N1CCCCCC1)c1ccccc1CC21CCCC1	none
Cc1ccc(C(=O)N/C(=C\c2ccco2)C(=O)NCc2cccnc2)cc1	SMARCA2 activ 8.0
O=C(NCCCN1CCOCC1)c1sc2cc([N+](=O)[O-])ccc2c1Cl	none (no result: SMARCA2 activ)
CCOc1ccc(NC(=O)c2ccco2)cc1	none
Cn1c(CCNC(=O)c2ccco2)nc2cc(NC(=O)c3ccccc3)ccc21	esBAF inh 46
O=C(Cc1ccncc1)NCC[C@@H]1CC[C@@H](NC(=O)Nc2ccc(F)cc2)[C@@H](CO)O1	none (no result: 697 NFkB inh, Gli-Sufu block, SMARCA2 activ, Jurkat NFkB inh)
CO[C@H]1CN(C)C(=O)c2cc(NC(=O)C3CCCC3)ccc2OC[C@@H](C)N(CC2CC2)C[C@@H]1C	none (no result: 697 NFkB inh, Gli-Sufu block, SMARCA2 activ, Jurkat NFkB inh)
O=C(COC(=O)COc1ccc2c(c1)CCC2)Nc1ccccc1	esBAF inh 42
Cc1ccc(C(=O)c2coc3c2C(=O)C(=O)c2ccccc2-3)cc1	esBAF inh 42
COc1ccc(Cl)cc1NC(=O)c1[nH]c(C)c(C(C)=O)c1C	none
CCCOc1ccc(C2C3=C(Nc4nc(N)[nH]c(=O)c42)c2ccccc2C3=O)cc1 (stereo not drawn)	none
Cc1ccc(C)c(OCc2cc(C(=O)NC3CCOC(C)(C)C3)no2)c1 (stereo not drawn)	esBAF inh 51
COC(=O)c1sccc1NC(=O)Nc1ccc(C)cc1	esBAF inh 44.2
CC1(C)CC1C(=O)Nc1ccc([N+](=O)[O-])cc1Br (stereo not drawn)	none
CCOCCCNC(=O)C1CCN(Cc2ccc(OCc3ccccc3)c(OC)c2)CC1	none
Cc1csc(SCc2nnc(-c3ccc(Cl)cc3)o2)n1	esBAF inh 59.8
CCC(=O)NC1=C(Cl)C(=O)C(NC(=O)CC)=C(Cl)C1=O	SMARCA2 activ 8.6
C[C@@H]1CCCCO[C@H](CN(C)C(=O)CCC(F)(F)F)[C@H](C)CN([C@@H](C)CO)C(=O)c2cc(N(C)C)ccc2O1	none (no result: 697 NFkB inh, Gli-Sufu block, SMARCA2 activ, Jurkat NFkB inh)
CN(C)c1ccc(N=c2sc3ccccc3n2C)cc1	esBAF inh 82
O=C(CSc1ccccc1)Nc1ccc2c(c1)OCO2	esBAF inh 44
CCC(NC(=O)c1cc(COc2c(F)cccc2F)on1)c1ccncc1 (stereo not drawn)	none (no result: SMARCA2 activ)
COc1ccc(C(=O)c2ccc(-c3ccc(OC)cc3)nc2)cc1	none
O=c1c2ccccc2sc2ccc(Cl)cc12	none (no result: esBAF inh)
C/C(=N\Nc1nc2ccccc2[nH]1)c1ccc2c(c1)OCO2	none
Cc1cccc(NC(=O)CN2C(=O)N/C(=C\c3ccc(N4CCOCC4)cc3)C2=O)c1	esBAF inh 59
COc1ccc(-c2nc3c4ccccc4[nH]c(=O)n3n2)cc1	esBAF inh 46
